Sampled rows, rich in hits. Any-hit rate of the full collection: about 2.6%.
Cruzain Triton = qHTS Assay for Promiscuous and Specific Inhibitors of Cruzain (with detergent); Cruzipain (Trypanosoma cruzi), P25779; purified cruzain, Z-FR-AMC fluorescence, 0.01% Triton; Potency, µM, for the others: max response, negative = inhibition, hits mostly inhibitors; 200,000 tested, 0.43% active; AID 1478, 2009;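 further: plate controls were neutral wells for no effect and buffer without enzyme for full effect; nearly all actives have a fitted effect of over 40% in size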
Target sequence (P25779 123-467 limits assumed): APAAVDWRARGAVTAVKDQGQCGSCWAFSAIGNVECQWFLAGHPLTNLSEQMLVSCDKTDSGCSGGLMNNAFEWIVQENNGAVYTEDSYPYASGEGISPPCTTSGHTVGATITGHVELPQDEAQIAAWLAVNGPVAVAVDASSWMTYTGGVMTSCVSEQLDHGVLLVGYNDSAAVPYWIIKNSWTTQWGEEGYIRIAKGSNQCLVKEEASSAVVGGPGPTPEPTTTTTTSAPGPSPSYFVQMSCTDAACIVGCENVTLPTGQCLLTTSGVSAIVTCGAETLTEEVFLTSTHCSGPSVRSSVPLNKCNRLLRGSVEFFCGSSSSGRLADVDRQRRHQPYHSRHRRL
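Detergent-containing arm of a paired screen for aggregation-based inhibition: 0.01% Triton X-100 present. Cruzain at 1.5 nM cleaved 2 uM Z-FR-AMC at pH 5.5 with 5 mM DTT; AMC fluorescence gain over 60 s measured activity.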
Cruzain noTriton = qHTS Assay for Promiscuous and Specific Inhibitors of Cruzain (without detergent). purified cruzain, Z-FR-AMC fluorescence, no detergent. Potency, µM, for the others: max response, negative = inhibition, usual class: inhibitors. AID 1476, 2009. Cruzipain (Trypanosoma cruzi), P25779. 200,000 tested, 2.3% active;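 further: plate controls were enzyme without inhibitor for no effect and buffer without enzyme for full effect; nearly all actives have a fitted effect of over 40% in size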
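Purified cruzain at 1.5 nM, pre-incubated 15 min with compound at room temperature in 100 mM sodium acetate pH 5.5, 5 mM DTT, 0.00005% Triton X-100. Reaction started with 2 uM Z-FR-AMC; AMC fluorescence increase over 60 s gives rate.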
Papain inh = qHTS Assay for Inhibitors of Papain: Counterscreen for Cruzain Assay | 410 tested, 41% active | Potency, µM, for the others: max response, negative = inhibition, usual class: inhibitors | shares compounds with Cruzain Triton | purified papain, Z-FR-AMC fluorescence cleavage | AID 2161, 2009;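 further: 0% = no-compound wells and -100% = no-enzyme wells; nearly all actives have a fitted effect of over 35% in size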
Target sequence (P00784 whole entry, looked up): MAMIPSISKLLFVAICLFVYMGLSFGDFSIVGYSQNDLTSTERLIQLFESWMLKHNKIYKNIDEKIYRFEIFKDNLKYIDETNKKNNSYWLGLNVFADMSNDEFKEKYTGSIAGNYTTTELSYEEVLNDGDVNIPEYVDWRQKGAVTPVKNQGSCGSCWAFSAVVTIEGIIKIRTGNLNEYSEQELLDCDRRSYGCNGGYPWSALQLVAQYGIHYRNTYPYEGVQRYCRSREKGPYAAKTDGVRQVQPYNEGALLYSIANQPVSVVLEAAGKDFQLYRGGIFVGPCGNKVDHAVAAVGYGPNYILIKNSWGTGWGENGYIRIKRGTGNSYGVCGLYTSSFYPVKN
* hit, by the source's call; ? = inconclusive; · = no result shown. The call rests on the fitted dose curve; in most records, active means well fitted curve in the direction sought with a large enough effect; inconclusive means small, poorly fitted or top-dose-only effect, or another doubt; inactive means no such curve, though single readings can be large; an effect the other way counts as inactive or inconclusive. Potency means the concentration at half of the fitted maximal effect.

SMILES | Cruzain Triton | Cruzain noTriton | Papain inh
O=C(NC1CCCC1)c1ccc2nc(-c3ccco3)c(-c3ccco3)nc2c1 | 14µM* | 5µM* | 14µM*
CCC1CN2CCC1CC2[C@@H](NC(=S)Nc1cc(C(F)(F)F)cc(C(F)(F)F)c1)c1cccc2ccc(OC)cc12 (stereo partly drawn) | -4% | 2% | ·
Cc1cc(=O)oc2cc(OCC(=O)N3CCOCC3)ccc12 | 8.9µM* | -1% | 14µM*
CN1C(=O)c2[nH]nc(-c3ccc(F)cc3)c2C1c1cccc(O)c1 (stereo not drawn) | -4% | 9% | ·
Cc1cccc2cc(CN(Cc3ccccc3)Cc3nnnn3Cc3ccccc3)c(=O)[nH]c12 | · | · | -7%
COc1cccc(CNC(=O)c2cc(C)nc3c2c(C)nn3-c2ccc(C)cc2)c1 | -13% | 22% | ·
CNc1oc(/C=C/c2cc(OC)c(OC)c(OC)c2)nc1C#N | 28µM* | 10µM* | 8.9µM*
CCOc1ccc(/C=N/NC(=O)Cc2csc(Nc3cccc(C(F)(F)F)c3)n2)c(OCC)c1 | 4% | ? | ·
COCCNC(=O)c1ccc2c(c1)N(Cc1cccc(Cl)c1)C(=O)c1ccccc1S2=O (stereo not drawn) | -2% | 12% | ·
COC(=O)c1sc(N)c(C(=O)OC)c1COC(=O)[C@@H](NS(=O)(=O)c1cccc(Cl)c1)C(C)C | -8% | 10% | ·
COc1cccc(NC(=O)CSc2nc(-c3ccccc3)nc3c2Cc2cc(Cl)ccc2O3)c1 | 0% | 0% | ·
Nc1c(C(=O)NCCC2=CCCCC2)sc2ccc(S(=O)(=O)N3CCCCC3)cc12 | 3.5µM* | 13µM* | -10%
CCOc1ccc2[nH]c(=O)c(CN(Cc3nnnn3Cc3ccco3)C3CCCCC3)cc2c1 | 6.3µM* | 10µM* | -9%
COc1ccc(Nc2c3c(nc4ccc(NC(=O)/C=C/c5cccc(OC)c5OC)cc24)CCCC3)cc1OC | ? | -4% | ·
CNC(=O)c1ccc2nc(-c3cccc(C)c3)c(-c3cccc(C)c3)nc2c1 | · | · | -13%
COc1ccccc1CNC(=O)CN1C(=O)COc2ccc(S(=O)(=O)Nc3ccccc3)cc21 | -2% | -22% | ·
Cn1c(SCC(=O)Nc2ccccc2)nnc1-c1ccccc1 | -1% | -2% | ·
N#Cc1c(NC(=O)CCC(=O)O)sc2c1CCCC2 | -1% | 4% | ·
COc1cccc(CNC(=O)C(Cc2ccccc2)NS(=O)(=O)c2ccc3c(c2)CCN3C(C)=O)c1 (stereo not drawn) | -6% | -1% | ·
COc1cc(OC)cc(-c2nc(-c3ccc4c(c3)[nH]c(=O)n4C)no2)c1 | -1% | 3% | ·
COc1ccc(OC)c(C(=O)COC(=O)CNC(=O)C2CCCCC2)c1 | 4.5µM* | 5µM* | -15%
COc1ccc(-c2ccc(NS(=O)(=O)c3ccccc3Cl)cc2)nn1 | -6% | ? | ·
CCN(CC)c1nc(C#N)nc(N(CC)CC)n1 | 13µM* | 16µM* | 5µM*
Cc1cccc(C)c1OCC(=O)Nc1c(C(=O)c2ccccc2)oc2ccccc12 | 0% | ? | ·
CCOC(=O)CNC(=O)O[C@@H]1C(=O)c2ccc(OC)cc2O[C@H]1c1ccc2c(c1)OCO2 | 1% | 8% | ·
SMILES | Cruzain Triton | Cruzain noTriton | Papain inh
COc1ccccc1CNC(=O)C(C)n1ccc2cc(S(=O)(=O)N3CCCC3)ccc21 (stereo not drawn) | -5% | 2% | ·
Cc1nc2ccccn2c(=O)c1NC(=O)c1ccccc1Cl | 4% | 2% | ·
O=C(NCCc1nc2ccccc2n1Cc1ccccc1F)c1ccc(F)cc1 | 3.2µM* | 8% | -9%
CC(C)N(CCC(=O)c1ccc2ccccc2c1)Cc1ccccc1 | 7.9µM* | 7.9µM* | -15%
CCOC(=O)C1CCCN(c2c(C(=O)c3ccc(C)cc3)cnc3ccc(OCC)cc23)C1 (stereo not drawn) | -1% | 9% | ·
CCOc1ccc(S(=O)(=O)Nc2ccc3c(c2)c(C(C)=O)c(C)n3S(=O)(=O)c2ccc(OCC)cc2)cc1 | 0% | ? | ·
CN1CCN(c2ncc3nc(-c4cc(F)cc(F)c4)c(=O)n(C)c3n2)CC1 | -7% | 24% | ·
COc1cccc([C@@H]2Nc3ccc(C(=O)O)cc3[C@@H]3C=CC[C@@H]32)c1OC | -5% | -21% | ·
O=C(NCc1nc2ccccc2[nH]1)c1ccco1 | -1% | -7% | ·
Cn1cc(S(=O)(=O)N2CCCCC2)cc1C(=O)NCc1ccc(Cl)cc1 | 10µM* | ? | -6%
O=C(NCCc1nc2ccccc2n1CCCCOc1ccccc1)C1CCCCC1 | · | · | 25µM*
CCN(CCO)c1nc(SC)nc2c1sc1nc(-c3ccco3)c3c(c12)CCC3 | 8.9µM* | 6.3µM* | 13µM*
Cc1cccc(C)c1OCCCn1c(CCNC(=O)C2CCCCC2)nc2ccccc21 | 3.5µM* | 7% | -21%
O=C(NCCc1nc2ccccc2n1CCCOc1cccc2ccccc12)C1CCCCC1 | · | · | -28%
Cc1cc(N)ccc1-n1c(C)ccc1C | -5% | -2% | ·
CC(C)(C)c1ccc(S(=O)(=O)c2cnc(SCC(=O)Nc3ccc(F)c(Cl)c3)[nH]c2=O)cc1 | 20µM* | -3% | 2.8µM*
COc1ccc(C(=O)COC(=O)CNC(=O)C2CCCCC2)c(OC)c1 | 4µM* | 6.3µM* | -23%
Cc1cccc(C(=O)Nc2ccc(NC(=O)Cc3ccc(Cl)cc3)cc2)c1 | 1% | ? | ·
CCc1ccc(NC(=O)Cn2c(SCc3ccc(C)cc3)nc3ccncc32)cc1 | · | · | -3%
Cn1nc(-c2ccncc2)nc2c(=O)n(C)c(=O)nc1-2 | · | · | -7%
O=C(NCCO)c1ccc2nc(-c3ccco3)c(-c3ccco3)nc2c1 | 13µM* | 13µM* | 32µM*
CCc1ccc2[nH]c(=O)c(CN(Cc3ccccc3)Cc3nnnn3Cc3ccccc3)cc2c1 | · | · | -11%
O=C1c2ccccc2C(Nc2cccnc2)N1Cc1ccc2c(c1)OCO2 (stereo not drawn) | -1% | -2% | ·
COc1ccccc1NC(=O)Cn1nnc(C(=O)Nc2ccccc2Br)c1N | -2% | ? | ·
Cc1ccc(CC(NC(=O)c2ccccc2)C(=O)N2CCCC2C(=O)O)cc1 (stereo not drawn) | 2% | 0% | ·
SMILES | Cruzain Triton | Cruzain noTriton | Papain inh
CCc1sc(Nc2ccc(C)cc2Br)nc1-c1cc2cccc(OC)c2oc1=O | 1% | -8% | ·
COc1ccc(NC(=O)CN2C(=O)C(=O)c3ccccc32)c(OC)c1 | -1% | 3% | ·
CCS(=O)(=O)c1cccc(C(=O)N2CCN(c3nc4c(C)ccc(Cl)c4s3)CC2)c1 | 7.9µM* | ? | -6%
COc1cc2cc(CN(Cc3nnnn3Cc3ccco3)C3CCCCC3)c(=O)[nH]c2cc1OC | 7.1µM* | 7.9µM* | 28µM*
CCOc1ccc(NC(=O)CC2C(=O)N(c3cccc(C)c3)C(=O)N2CCC2=CCCCC2)cc1 (stereo not drawn) | -2% | 2% | ·
CNS(=O)(=O)c1cn(CC(=O)N2CCN(c3cc(C)ccc3C)CC2)cc1S(=O)(=O)NC | -9% | ? | ·
CCOc1ccc(OCC)c(NC(=O)c2cc(CN3CCOCC3)on2)c1 | -1% | -1% | ·
N=c1c(C(=O)NCc2ccc(F)cc2)cc2c(=O)n3ccccc3nc2n1CC1CCCO1 (stereo not drawn) | 32µM* | ? | 16µM*
CCCCn1c(Nc2ccccc2)nc2ccccc21 | 1% | -5% | ·
CCOc1ccc(-c2nn3c(-c4cc(-c5ccccc5)n[nH]4)nnc3s2)cc1 | · | · | -3%
Cc1ccc(CNC(=O)c2sc3ccc(S(=O)(=O)N4CCCCC4)cc3c2N)cc1 | -7% | ? | ·
COc1ccc(-c2nn3c(-c4cc(-c5ccccc5)n[nH]4)nnc3s2)cc1 | · | · | -13%
